Records with an inconclusive call do not appear. Active and inactive are the calls of the source. Unless noted, the call rests on the fitted dose curve; in most records, active means well fitted curve in the direction sought with a large enough effect in the repeat runs; inconclusive means weak or mixed curves; inactive means no such curve, though single readings can be large; an effect the other way counts as inactive or inconclusive.
Columns and labels:
[1] = qHTS assay for small molecule agonists of the p53 signaling pathway (AID 651631; calls by dose curve; further: nearly all actives have a fitted effect of over 15% in size)
How it was run: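 Quantitative high-throughput format: 4,000 p53RE-bla HCT-116 cells/well, 5 h pre-incubation, 16 h compound exposure at 37 °C, 2 h room-temperature substrate step, fluorescence intensity measured.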

[2] = qHTS assay for small molecules that induce genotoxicity in human embryonic kidney cells expressing luciferase-tagged ATAD5 (AID 651632); further: nearly all actives have a fitted effect of over 15% in size
How it was run: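 ATAD5-luc HEK293T, 2,000 cells/well; cpd or DMSO pin-transferred; 16 hr, 37C/5% CO2; Amplite 30 min RT; luminescence.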

[3] = qHTS assay for small molecule agonists of the p53 signaling pathway - cell viability (AID 651633; calls by dose curve;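 further: p53RE-bla HCT reporter cells with a stable beta-lactamase p53 reporter; series mostly up to about 83 µM; nearly all actives have a fitted effect of over 30% in size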)
How it was run: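 p53RE-bla cells, seeded at 4,000 per well and rested 5 h at 37 C/5% CO2, received compounds in DMSO for 16 h at 37 C. CellTiter-Glo was then added, and luminescence was read after 30 min at room temperature to gauge cytotoxicity.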

[4] = qHTS assay for small molecules that induce genotoxicity in human embryonic kidney cells expressing luciferase-tagged ATAD5 - cell viability (AID 651634; calls by dose curve; further: nearly all actives have a fitted effect of over 25% in size)
How it was run: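 Fluorescence from CellTiter-Fluor, reporting protease activity within live cells, served as the viability read-out. HEK293T cells carrying luciferase-tagged ATAD5 had been treated with compound for 15.5 hr at 37C.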

[5] = qHTS assay for small molecule disruptors of the mitochondrial membrane potential - cell viability (AID 720634; calls by dose curve;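 further: human HepG2 liver cancer cells; series mostly up to about 83 µM; nearly all actives have a fitted effect of over 20% in size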)
How it was run: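 Cells: HepG2, 2,000/well, attached overnight. Compound 1 hr, 37 C/5% CO2. +m-MPI dye, +CellTiter-Glo 30 min RT. Readout: luminescence (ATP).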

[6] = qHTS assay to test for compound auto fluorescence at 590 nm (red) in HepG2 cells (AID 720674)
How it was run: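 Intrinsic compound fluorescence in the red window (Ex/Em 540/590 nm) is measured in attached HepG2 cells exposed for 1 hr, DMSO vehicle as baseline, benchmarked to Rose Bengal sodium.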

[7] = qHTS assay to test for compound auto fluorescence at 535 nm (green) in HepG2 cells (AID 720675)
[8] = qHTS assay to test for compound auto fluorescence at 460 nm (blue) in HEK293 cells (AID 720678)
How it was run: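 Cells were seeded and left to adhere for 4-5 hr at 37C. Compounds were then pin-transferred. After an overnight incubation at 37C under 5% CO2, intrinsic fluorescence at 405/460 nm was measured and referenced to triamterene.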

[9] = qHTS assay to test for compound auto fluorescence at 590 nm (red) in HEK293 cells (AID 720679)
How it was run: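 Each well held 2,000 HEK293 cells in medium containing 10% dialyzed FBS. Following 4-5 hr attachment at 37C, 23 nL test compound or DMSO was added; plates sat overnight, and red fluorescence (540/590nm) was recorded.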

[10] = qHTS assay to test for compound auto fluorescence at 535 nm (green) in HEK293 cells (AID 720680)
[11] = qHTS assay to test for compound auto fluorescence at 460 nm (blue) in HEK293 cell free culture (AID 720681)
How it was run: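 Test compounds were pinned into cell-free culture medium (DMEM with 10% FBS) and fluorescence was read directly at Ex/Em 405/460 nm. Signals were expressed as fluorescence equivalents of triamterene, with DMSO vehicle as control.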

[12] = qHTS assay to test for compound auto fluorescence at 535 nm (green) in HEK293 cell free culture (AID 720682)
How it was run: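 Measurement is a direct plate read of green fluorescence (485 nm in, 535 nm out) after compound addition to serum-supplemented DMEM lacking cells, with fluorescein used to express intensities.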

[13] = qHTS assay to test for compound auto fluorescence at 590 nm (red) in HEK293 cell free culture (AID 720683)
How it was run: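 Tox21 10K library compounds were pinned into cell-free DMEM with 10% FBS and fluorescence was read at excitation 540 nm. Activity is expressed as Rose Bengal sodium equivalency.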

[14] = qHTS assay to test for compound auto fluorescence at 590 nm (red) in HepG2 cell free culture (AID 720684)
How it was run: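 Red fluorescence (540 nm excitation, 590 nm emission) was measured after compound transfer into cell-free MEM supplemented with 10% FBS. Values are equivalencies against Rose Bengal sodium.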

[15] = qHTS assay to test for compound auto fluorescence at 535 nm (green) in HepG2 cell free culture (AID 720686)
[16] = qHTS assay to test for compound auto fluorescence at 460 nm (blue) in HepG2 cells (AID 720687)
How it was run: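 Cells (2,000/well in MEM with 10% FBS) attached overnight at 37 C, then were exposed to compound or DMSO for 1 hr at 37 C, 5% CO2. Fluorescence read at Ex/Em 405/460 nm, expressed as triamterene-equivalent signal.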

[17] = qHTS assay for small molecule disruptors of the mitochondrial membrane potential (AID 720635)
How it was run: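 HepG2 cells (2,000/well) attached overnight at 37C, then took compound for 1 hr at 37C, 5% CO2. Mito-MPS dye was added for 30 min; fluorescence was read at 490/535 nm (monomers) and 540/590 nm (aggregates).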

[18] = qHTS assay to test for compound auto fluorescence at 460 nm (blue) in HepG2 cell free culture (AID 720685)
How it was run: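 Compound (23 nL) or DMSO pinned into cell-free MEM with 10% FBS; blue fluorescence read at 405/460 nm excitation/emission, expressed as auto-fluorescence equivalency to triamterene.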

[19] = molecular target: Glucocorticoid receptor (Homo sapiens) (UniProt P04150); assay: qHTS assay to identify small molecule agonists of the glucocorticoid receptor (GR) signaling pathway (AID 720691; active means well fitted activation curve with a large enough effect in the signal ratio in the repeat runs, not every such curve was filed as active; the % refers to the signal ratio)
How it was run: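 Fluorescence intensity from LiveBLAzer B/G FRET substrate (2 h, room temperature) reports beta-lactamase expression driven by the glucocorticoid response element in GR-bla HeLa cells after 18 h compound exposure at 37 C.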

[20] = molecular target: Glucocorticoid receptor (Homo sapiens) (UniProt P04150); assay: qHTS assay to identify small molecule antagonists of the glucocorticoid receptor (GR) signaling pathway (AID 720692; active means well fitted inhibition curve with a large enough effect in the signal ratio in the repeat runs, not every such curve was filed as active; the % refers to the signal ratio)
How it was run: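 HeLa GR-bla cells; cmpd + dex 5 nM final, 18 h 37 C; LiveBLAzer B/G FRET substrate 2 h RT; fluorescence intensity read. Antagonist mode, qHTS.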
On the % scale 0 is the no-effect control and ±100 the full control effect.

Sequence of Glucocorticoid receptor (Homo sapiens) (P04150 whole entry, looked up): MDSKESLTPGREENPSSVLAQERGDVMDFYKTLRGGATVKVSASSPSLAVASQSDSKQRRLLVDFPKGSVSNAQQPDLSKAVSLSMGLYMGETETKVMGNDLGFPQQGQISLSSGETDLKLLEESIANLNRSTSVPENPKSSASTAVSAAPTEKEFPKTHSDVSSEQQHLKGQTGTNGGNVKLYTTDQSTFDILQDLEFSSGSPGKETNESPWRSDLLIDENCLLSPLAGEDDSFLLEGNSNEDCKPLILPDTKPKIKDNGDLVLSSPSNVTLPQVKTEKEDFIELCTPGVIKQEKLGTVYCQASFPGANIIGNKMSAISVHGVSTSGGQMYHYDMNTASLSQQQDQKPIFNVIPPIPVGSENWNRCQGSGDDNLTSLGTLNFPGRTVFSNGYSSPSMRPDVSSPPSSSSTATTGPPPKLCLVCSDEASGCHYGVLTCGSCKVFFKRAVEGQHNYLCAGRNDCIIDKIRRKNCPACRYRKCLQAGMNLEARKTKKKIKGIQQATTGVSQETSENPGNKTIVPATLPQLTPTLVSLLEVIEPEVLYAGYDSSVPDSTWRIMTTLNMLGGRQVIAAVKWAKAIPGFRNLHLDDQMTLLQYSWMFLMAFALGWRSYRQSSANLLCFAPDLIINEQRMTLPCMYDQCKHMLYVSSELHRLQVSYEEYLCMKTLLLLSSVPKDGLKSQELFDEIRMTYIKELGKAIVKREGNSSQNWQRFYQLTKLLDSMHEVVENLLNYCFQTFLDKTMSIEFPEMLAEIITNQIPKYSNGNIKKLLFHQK

CSc1ccc(C(=O)C(C)(C)N2CCOCC2)cc1
inactive: Potency [1] | Potency [2] | Potency [3] | Potency [4] | Potency [5] | outcome [6] | outcome [7] | outcome [8] | outcome [9] | outcome [10] | outcome [11] | outcome [12] | outcome [13] | outcome [14] | outcome [15] | outcome [16]

C[C@@H]1CN(C2CCC(C#N)(c3ccc(F)cc3)CC2)CC[C@]1(C(=O)O)c1ccccc1 (stereo partly specified)
inactive: Potency [1] | Potency [2] | Potency [3] | Potency [4] | Potency [5] | Potency [17] | fluorescence, relative to Rose Bengal [6] -0.0454% [at 18.6 µM] | fluorescence, % of fluorescein control [7] -0.0057% [at 18.6 µM] | fluorescence, % of triamterene [8] 0.0981% [at 18.6 µM] | fluorescence, % of fluorescent control [9] 0.571% [at 18.6 µM] | fluorescence, % of fluorescein [10] 0.0038% [at 18.6 µM] | fluorescence, % of fluorescent control [11] -0.0038% [at 18.6 µM] | activity change [12] -0.0185% [at 18.6 µM] | fluorescence, % of fluorescent control [13] 0.238% [at 18.6 µM] | fluorescence, % of Rose Bengal [14] -0.17% [at 18.6 µM] | fluorescence, % of fluorescent control [18] -0.0833% [at 18.6 µM] | fluorescence, % of fluorescein control [15] 0.0942% [at 18.6 µM] | fluorescence, % of fluorescent control [16] -0.0325% [at 18.6 µM] | outcome [19]

NC1=NC(=O)C(c2ccccc2)O1 (stereo unspecified)
inactive: Potency [1] | Potency [2] | Potency [3] | Potency [4] | Potency [5] | Potency [17] | outcome [6] | outcome [7] | outcome [8] | outcome [9] | outcome [11] | outcome [12] | outcome [13] | outcome [14] | outcome [18] | outcome [15] | outcome [16] | outcome [19] | Potency [20]

CCS(=O)(=O)CCSP(=O)(OC)OC
inactive: Potency [1] | Potency [2] | Potency [3] | Potency [4] | Potency [5] | outcome [6] | outcome [7] | outcome [8] | outcome [9] | outcome [10] | outcome [11] | outcome [12] | outcome [13] | outcome [14] | outcome [18] | outcome [15] | outcome [16] | outcome [19] | Potency [20]

COP(=S)(OC)Oc1ccc(S(N)(=O)=O)cc1
inactive: Potency [1] | Potency [2] | Potency [3] | Potency [4] | Potency [5] | Potency [17] | outcome [6] | outcome [7] | outcome [8] | outcome [9] | outcome [10] | outcome [11] | outcome [13] | outcome [14] | outcome [18] | outcome [15] | outcome [16]

CN(C)CCc1ccc(O)cc1
inactive: Potency [1] | Potency [2] | Potency [3] | Potency [4] | Potency [5] | Potency [17] | outcome [6] | outcome [7] | outcome [8] | outcome [9] | outcome [10] | outcome [11] | outcome [12] | outcome [13] | outcome [14] | outcome [18] | outcome [15] | outcome [16]

N#Cc1ccncc1
inactive: Potency [1] | Potency [2] | Potency [3] | Potency [4] | Potency [5] | outcome [6] | outcome [7] | outcome [8] | outcome [9] | outcome [10] | outcome [11] | outcome [12] | outcome [13] | outcome [14] | outcome [18] | outcome [15] | outcome [16] | outcome [19]
